According to PubChem BioAssay (Tox21):
Inconclusive results are not listed. Active and inactive are the calls of the source. Unless noted, the call rests on the fitted dose curve.

Legend:
[1] = Nuclear factor erythroid 2-related factor 2/antioxidant responsive element (Nrf2/ARE) small molecule agonists: qHTS cell viability counter screen in human keratinocytes (AID 1919968; active means well fitted curve in the direction sought with a large enough effect in the repeat runs; an effect the other way counts as inactive or inconclusive; further: nearly all actives have a fitted effect of over 55% in size)
In short: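 Fluorescence read-out from CellTiter-Fluor after 1 h at 37 C. Wells held HaCaT-derived ARE-luciferase reporter cells (1,500/well) treated 23 h with DMSO-dissolved compounds. Run in the same wells as the luciferase agonist read.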

[2] = Nuclear factor erythroid 2-related factor 2/antioxidant responsive element (Nrf2/ARE) small molecule agonists: luciferase reporter gene qHTS assay in human keratinocytes (AID 1919969); further: nearly all actives have a fitted effect of over 35% in size; further: potency means the concentration at half of the fitted maximal effect
[3] = biological target: Gonadotropin-releasing hormone receptor (Homo sapiens) (UniProt P30968); test: Human gonadotropin-releasing hormone receptor (GnRHR) small molecule agonists, calcium flux assay in GnRHR-HEK293 cells (AID 1920063); further: nearly all actives have a fitted effect of over 35% in size
Gonadotropin-releasing hormone receptor (Homo sapiens), sequence (P30968 whole entry, looked up): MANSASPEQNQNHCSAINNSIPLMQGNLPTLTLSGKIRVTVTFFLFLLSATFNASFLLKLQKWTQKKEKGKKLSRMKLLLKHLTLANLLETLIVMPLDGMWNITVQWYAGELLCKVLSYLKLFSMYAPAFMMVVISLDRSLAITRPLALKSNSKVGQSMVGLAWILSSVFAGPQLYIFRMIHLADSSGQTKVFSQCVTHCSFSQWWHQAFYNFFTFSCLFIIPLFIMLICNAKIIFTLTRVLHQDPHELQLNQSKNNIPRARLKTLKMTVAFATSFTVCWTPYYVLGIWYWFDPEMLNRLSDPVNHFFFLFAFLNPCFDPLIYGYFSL
In short: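 Calcium-dye fluorescence, Ex/Em=480/540, recorded every 1 sec over 3 min after compound addition to GnRHR-HEK293 cells. Cells had been seeded 18 hours earlier and dye-loaded for 1 hour at 37 C. Fifteen concentrations, triplicates.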

[4] = biological target: KiSS-1 receptor (Homo sapiens) (UniProt Q969F8); test: Human kisspeptin (KISS1R) small molecule agonists, calcium flux assay in KISS1R-HEK293 cells (AID 1920064; active means well fitted curve in the direction sought with a large enough effect in the repeat runs; an effect the other way counts as inactive or inconclusive)
KiSS-1 receptor (Homo sapiens), sequence (Q969F8 whole entry, looked up): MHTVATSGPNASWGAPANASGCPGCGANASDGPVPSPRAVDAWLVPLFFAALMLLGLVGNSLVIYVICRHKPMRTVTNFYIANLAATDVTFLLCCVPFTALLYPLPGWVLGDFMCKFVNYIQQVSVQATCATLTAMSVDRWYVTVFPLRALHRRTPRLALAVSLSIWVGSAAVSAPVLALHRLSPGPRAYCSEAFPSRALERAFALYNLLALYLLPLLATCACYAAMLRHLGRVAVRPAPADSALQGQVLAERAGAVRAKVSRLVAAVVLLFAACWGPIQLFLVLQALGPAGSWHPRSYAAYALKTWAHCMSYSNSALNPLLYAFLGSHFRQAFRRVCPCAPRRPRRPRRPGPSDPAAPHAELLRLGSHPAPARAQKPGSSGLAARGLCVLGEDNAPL
In short: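 Calcium flux read-out: kinetic fluorescence at Ex/Em=480/540, 1 s intervals over 3 min, after pin-tool compound addition to dye-loaded KISS1R-HEK293 cells. Fifteen concentrations, triplicates.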

[5] = G protein-coupled receptor (GPCR) small molecule agonists, calcium flux assay: HEK293 wild type cell line counter screen (AID 1920065)
In short: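 Agonist mode; 18 h seeding at 37 C, 1 h dye load at 37 C; compounds pinned from DMSO, ATP as positive control; kinetic fluorescence 480/540 nm, 3 min, 1 s reads; 15 concentrations, triplicate.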

[6] = p53 small molecule agonists, cell-based qHTS assay with human liver microsomes (AID 1963577);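 further: p53 response element beta-lactamase reporter cells with liver microsomes plus NADPH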
In short: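 With metabolic activation: human liver microsomes (0.5 mg/mL final) plus NADPH (0.5 mg/mL final) added alongside compounds to p53RE-bla cells; 16 h 37 C exposure; beta-lactamase read by LiveBLAzer fluorescence.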

[7] = p53 small molecule agonists, cell-based qHTS assay with rat liver microsomes (AID 1963578)
In short: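 Metabolic activation by rat liver microsomes and NADPH, each 0.5 mg/mL final, added right after compounds to p53RE-bla reporter cells (4,000/well, plated 5 h earlier). 16 h at 37 C, then LiveBLAzer substrate for 2 h at room temperature in the dark; fluorescence read-out.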

[8] = p53 small molecule agonists, cell-based qHTS assay with human liver microsomes: qHTS cell viability counter screen (AID 1963579); further: nearly all actives have a fitted effect of over 45% in size; further: potency means the concentration at half of the fitted maximal effect
In short: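 Metabolic activation used human liver microsomes and NADPH, both 0.5 mg/mL final, over 16 hours at 37 C on p53RE-bla cells (4,000/well). Cytotoxicity measured by CellTiter-Glo luminescence, 30 min at room temperature.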

[9] = p53 small molecule agonists, cell-based qHTS assay with rat liver microsomes: qHTS cell viability counter screen (AID 1963580); further: nearly all actives have a fitted effect of over 45% in size
In short: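 Rat liver microsome (0.5 mg/mL final) and NADPH (0.5 mg/mL final) co-incubation with compounds for 16 h at 37 C on HCT-116 p53RE-bla cells; cytotoxicity taken from intracellular ATP luminescence.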

[10] = p53 small molecule agonists, cell-based qHTS assay: qHTS cell viability counter screen (AID 1963581); further: nearly all actives have a fitted effect of over 45% in size
In short: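 Cytotoxicity read-out: ATP-based luminescence (CellTiter-Glo, 30 min RT) measured in the same wells as the p53 reporter assay, HCT-116 p53RE-bla cells, 16 h compound exposure at 37 C.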

[11] = p53 small molecule agonists, cell-based qHTS assay (AID 1963582; active means well fitted activation curve with a large enough effect in the signal ratio in the repeat runs, not every such curve was filed as active; the % refers to the signal ratio)
In short: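 Fluorescence intensity read-out of a beta-lactamase reporter under a p53 response element. Cells were exposed to DMSO-dissolved compounds for 16 h at 37 C, then developed with FRET substrate for 2 h at RT.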

[12] = biological target: 5-hydroxytryptamine receptor 2A (Homo sapiens) (UniProt P28223); test: 5-hydroxytryptamine receptor 2A (HTR2A) small molecule antagonists, cell-based qHTS assay (AID 1963586); further: nearly all actives have a fitted effect of over 45% in size
5-hydroxytryptamine receptor 2A (Homo sapiens), sequence (P28223 whole entry, looked up): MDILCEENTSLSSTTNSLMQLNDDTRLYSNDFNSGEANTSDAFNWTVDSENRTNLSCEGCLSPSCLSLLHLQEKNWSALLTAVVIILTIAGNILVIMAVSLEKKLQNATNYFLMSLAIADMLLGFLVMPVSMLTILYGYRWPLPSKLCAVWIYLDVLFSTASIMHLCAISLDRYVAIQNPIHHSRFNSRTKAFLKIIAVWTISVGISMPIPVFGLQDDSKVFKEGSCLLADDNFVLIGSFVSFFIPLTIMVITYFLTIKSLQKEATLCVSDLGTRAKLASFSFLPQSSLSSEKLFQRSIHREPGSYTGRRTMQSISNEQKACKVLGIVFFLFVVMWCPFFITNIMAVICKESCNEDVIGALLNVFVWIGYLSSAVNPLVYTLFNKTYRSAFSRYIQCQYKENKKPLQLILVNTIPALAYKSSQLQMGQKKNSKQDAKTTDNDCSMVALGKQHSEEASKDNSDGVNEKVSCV
In short: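 CHO cells stably expressing human HTR2A were plated for 18 h at 37 C, then loaded with calcium dye for 1 h. Compounds were preincubated 5 min at room temperature before DOI (4 nM solution) was added. Kinetic fluorescence was read for 3 min.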

[13] = biological target: 5-hydroxytryptamine receptor 2A (Homo sapiens) (UniProt P28223); test: 5-hydroxytryptamine receptor 2A (HTR2A) small molecule agonists, cell-based qHTS assay (AID 1963587); further: nearly all actives have a fitted effect of over 30% in size
In short: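 Kinetic calcium-flux fluorescence (2 min, 1 sec intervals) after compound addition in agonist mode. HTR2A-CHO cells were cultured 18 h, then dye-loaded 1 h at 37 C.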

[14] = biological target: Muscarinic acetylcholine receptor M1 (Homo sapiens) (UniProt P11229); test: Cholinergic receptor muscarinic 1 (CHRM1) small molecule antagonists, cell-based qHTS assay (AID 1963588); further: nearly all actives have a fitted effect of over 40% in size
Muscarinic acetylcholine receptor M1 (Homo sapiens), sequence (P11229 whole entry, looked up): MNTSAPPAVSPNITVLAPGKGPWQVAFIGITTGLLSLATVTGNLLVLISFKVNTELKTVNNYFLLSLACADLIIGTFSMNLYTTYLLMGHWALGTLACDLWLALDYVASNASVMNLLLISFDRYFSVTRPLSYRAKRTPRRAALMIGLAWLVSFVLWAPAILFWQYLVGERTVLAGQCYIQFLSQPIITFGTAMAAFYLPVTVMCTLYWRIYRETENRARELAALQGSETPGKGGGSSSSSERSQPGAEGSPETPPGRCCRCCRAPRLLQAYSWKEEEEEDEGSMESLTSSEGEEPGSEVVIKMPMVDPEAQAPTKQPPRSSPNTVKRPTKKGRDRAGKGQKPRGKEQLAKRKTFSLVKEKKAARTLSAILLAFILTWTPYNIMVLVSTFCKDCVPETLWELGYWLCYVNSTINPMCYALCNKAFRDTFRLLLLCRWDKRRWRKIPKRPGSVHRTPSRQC
In short: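 Compounds were tested at 15 concentrations in three independent runs. Dye-loaded CHRM1-CHO cells were exposed 5 min at room temperature before stimulation by acetylcholine added at 50nM. Intracellular calcium was read kinetically on FDSS for 3 min.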

[15] = biological target: Muscarinic acetylcholine receptor M1 (Homo sapiens) (UniProt P11229); test: Cholinergic receptor muscarinic 1 (CHRM1) small molecule agonists, cell-based qHTS assay (AID 1963589); further: nearly all actives have a fitted effect of over 35% in size
In short: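 Calcium flux read-out: kinetic fluorescence at 1 sec intervals after pin-tool compound addition to dye-loaded CHRM1-CHO cells (human M1). Agonist mode; 15 concentrations tested in triplicate independent runs.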

[16] = cAMP Responsive Elements (CRE) small molecule agonists, cell-based qHTS assay (AID 1963590)
In short: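 Beta-lactamase reporter readout: LiveBLAzer B/G FRET substrate, 2 h at room temperature, added after 3 h compound treatment of CRE-bla HEK 293T cells at 37 C/5% CO2.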

[17] = biological target: Beta-2 adrenergic receptor (Homo sapiens) (UniProt P07550); test: Adrenergic beta2 receptor (ADRB2) small molecule antagonists, cell-based qHTS assay (AID 1963592); further: series mostly up to about 92 µM; nearly all actives have a fitted effect of over 50% in size
Beta-2 adrenergic receptor (Homo sapiens), sequence (P07550 whole entry, looked up): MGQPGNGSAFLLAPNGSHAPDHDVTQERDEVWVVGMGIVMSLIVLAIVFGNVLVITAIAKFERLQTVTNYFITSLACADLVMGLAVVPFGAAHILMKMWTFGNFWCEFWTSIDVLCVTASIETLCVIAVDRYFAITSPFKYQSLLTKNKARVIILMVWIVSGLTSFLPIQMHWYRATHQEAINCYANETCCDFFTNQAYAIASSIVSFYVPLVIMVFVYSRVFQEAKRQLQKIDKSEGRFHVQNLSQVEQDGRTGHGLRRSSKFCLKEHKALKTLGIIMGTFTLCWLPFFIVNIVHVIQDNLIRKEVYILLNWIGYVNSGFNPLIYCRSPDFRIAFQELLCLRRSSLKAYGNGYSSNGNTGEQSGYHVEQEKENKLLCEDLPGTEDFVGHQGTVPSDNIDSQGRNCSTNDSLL
In short: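 Assay format: CHO-ADRB2 cells, 18-20hr seeding at 37C/5% CO2, then compound plus 1nM isoproterenol agonist mix for 0.5hr RT. Homogeneous time-resolved fluorescence cAMP detection after 1hr, expressed as 665/615 nm ratio.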

[18] = biological target: D(2) dopamine receptor (Homo sapiens) (UniProt P14416); test: Dopamine D2 receptor (DRD2) small molecule antagonists, cell-based qHTS assay (AID 1963595; active means well fitted inhibition curve with a large enough effect in the signal ratio in the repeat runs, with a control signal flat; the % refers to the signal ratio)
D(2) dopamine receptor (Homo sapiens), sequence (P14416 whole entry, looked up): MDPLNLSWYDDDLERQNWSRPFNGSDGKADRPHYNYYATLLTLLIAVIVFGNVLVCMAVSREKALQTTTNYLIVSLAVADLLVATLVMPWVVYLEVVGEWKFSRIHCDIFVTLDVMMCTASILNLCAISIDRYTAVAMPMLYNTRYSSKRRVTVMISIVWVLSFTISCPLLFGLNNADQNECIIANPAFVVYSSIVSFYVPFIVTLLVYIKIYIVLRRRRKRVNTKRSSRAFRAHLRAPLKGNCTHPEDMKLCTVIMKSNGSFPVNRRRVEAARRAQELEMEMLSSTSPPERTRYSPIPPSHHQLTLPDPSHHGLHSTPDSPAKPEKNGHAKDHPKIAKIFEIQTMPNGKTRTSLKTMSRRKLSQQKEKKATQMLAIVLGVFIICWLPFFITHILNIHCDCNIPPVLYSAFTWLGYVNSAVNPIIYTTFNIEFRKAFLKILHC
In short: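 HEK293 cells stably expressing DRD2 were preincubated with 0.1 mM Ro20-1724, then with compound for 10 min at room temperature. Cells were stimulated with 200 nM NKH477 plus 12 nM quinpirole for 30 min, and cAMP was read by HTRF.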

[19] = biological target: D(2) dopamine receptor (Homo sapiens) (UniProt P14416); test: Dopamine D2 receptor (DRD2) small molecule agonists, cell-based qHTS assay (AID 1963594); further: nearly all actives have a fitted effect of over 35% in size
In short: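 cAMP accumulation in DRD2-HEK293 cells measured by HTRF after 1 h detection; compounds added 10 min before NKH477 (200nM […]) forskolin-analogue stimulation, 30 min at room temperature, with Ro20-1724 present at 0.1 mM final.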

[20] = cAMP Responsive Elements (CRE) small molecule antagonists, cell-based qHTS assay (AID 1963591; active means well fitted inhibition curve with a large enough effect in the signal ratio in the repeat runs, not every such curve was filed as active; the % refers to the signal ratio)
In short: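 HEK293T CRE-bla; 18 h preincubation; compound pin-transfer; NKH477 0.25 uM final, 3 h, 37 C; LiveBLAzer FRET substrate 2 h RT.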

Measured: Potency

COC(C)(OC)OC
not listed: [19] | [20]
inactive: all other assays above

OC(CCN1CCCC1)(c1ccccc1)C1CCCCC1 (stereo not drawn)
not listed: [17] | [18] | [20]
inactive: all other assays above

NCCS
not listed: [20]
inactive: all other assays above

C[C@]12C=CC(=O)C=C1[C@@H](F)C[C@@H]1[C@@H]2[C@@H](O)C[C@@]2(C)[C@H]1CC[C@]2(O)C(=O)CO
not listed: [16] | [19]
inactive: all other assays above

COc1cc2c(cc1N)oc1ccccc12
active: [2] 62.4 µM | [8] 33.1 µM
not listed: [17] | [20]
inactive: all other assays above

CCN(CC)C(C)=O
not listed: [20]
inactive: all other assays above

CO/N=C(\C(=O)O)c1csc(NC(=O)CCl)n1
not listed: [16]
inactive: all other assays above
